A selection: hits, their analogues and other compounds. The true share with any hit is near 8.7%.
Pf growth 96h – Primary qHTS for delayed death inhibitors of the malarial parasite plastid, 96 hour incubation; P. falciparum luciferase reporter growth, 96 h; Potency, µM (highest dose often 28.7 µM), for the others: top-dose activity change, negative = inhibition, most hits filed as inhibitors; actives 6.9% (n = 320,000); AID 504834, 2011
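Compounds incubated with erythrocytes infected by luciferase-expressing P. falciparum (2% hematocrit, 0.05% parasitemia final) for 96 hours, 37 C in 5% CO2. Growth inhibition scored as decreased luciferase luminescence.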
AMA1 RON2 block – qHTS for Inhibitors of AMA1-RON; Towards Development of Antimalarial Drug Lead: Primary Screen; Plasmodium falciparum AMA1 (3D7) - RON2 peptide interaction; Potency, µM (top dose mostly 58.2 µM), inactives show at the top dose activity change, negative = inhibition, most hits filed as inhibitors; AlphaScreen AMA1-biotinylated RON2 peptide binding; actives 0.2% (n = 360,000);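 note: 0% = vehicle wells and -100% = peptide control; nearly all actives have a fitted effect of over 45% in size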
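AMA1 (3D7) with his tag at 25 nM final met compounds first, then biotinylated RON2 peptide at 25 nM; detection used donor plus acceptor beads, 10 µg/mL apiece, read by AlphaScreen after 30 min at room temperature.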
VACV mCherry inh – qHTS for Stage-Specific Inhibitors of Vaccinia Orthopoxvirus: mCherry Reporter Primary qHTS. Vaccinia virus mCherry reporter infection, fluorescence. Potency, µM (titrated, usually from 36.5 µM), for inactives: top-dose activity change, negative = inhibition, hits mostly inhibitors. actives 0.63% (n = 310,000). AID 720579, 2013; calls by dose curve; tested in A549 cells; note: nearly all actives have a fitted effect of over 35% in size
Vaccinia Venus – qHTS for Stage-Specific Inhibitors of Vaccinia Orthopoxvirus: Venus Reporter Primary qHTS; Vaccinia virus Venus reporter expression, fluorescence; Potency, µM (series often up to 36.5 µM), inactives show at the highest dose activity change, negative = inhibition, actives largely listed as inhibitors; actives 0.46% (n = 330,000); AID 720580, 2013; calls by dose curve; tested in A549 cells; note: nearly all actives have a fitted effect of over 30% in size
Pf growth 48h – Primary qHTS for delayed death inhibitors of the malarial parasite plastid, 48 hour incubation. Potency, µM (doses to about 28.7 µM), for the others: at the top dose activity change, negative = inhibition, usual class: inhibitors. actives 5.9% (n = 310,000). AID 504832, 2011. P. falciparum luciferase growth in erythrocytes, 48 h
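Compounds are pin-transferred into medium, infected erythrocytes (2% hematocrit, 0.1% parasitemia final) are added, and plates sit one parasite generation at 37 C in 5% CO2. Detection reagent is then added and luminescence measured.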
* hit, by the source's call. Unless noted, calls come from the whole dose curve; as a rule, active = well fitted curve in the direction sought with a large enough effect; inconclusive = small, poorly fitted or top-dose-only effect, or another doubt; inactive = no such curve, though single readings can be large; an effect the other way counts as inactive or inconclusive. Unless noted, % is set by controls: 0 for no effect and ±100 for the full control effect; potency is the fitted concentration of half-maximal effect.

`COC(=O)c1cccc(Nc2nc(-c3ccncc3)nc3ccccc23)c1` gave Pf growth 96h inconclusive, AMA1 RON2 block 0%, VACV mCherry inh inactive, Vaccinia Venus -22% and Pf growth 48h 1.9µM*.
CCOC(=O)N1CCN(CC(=O)Nc2sc(CC)cc2C(=O)c2ccc(OC)cc2)CC1 was read as Pf growth 96h 10µM*, AMA1 RON2 block -5%, VACV mCherry inh inactive, Vaccinia Venus inconclusive and Pf growth 48h inconclusive.
For CC(C)(C)n1[nH]c2c3c(ccc2c1=O)C(=O)c1ccccc1C3=O the results were AMA1 RON2 block -10% and Pf growth 48h 1.3µM*.
Screening Cc1cccc(C(=O)Nc2nnc(C3=COCCO3)o2)c1 returned Pf growth 96h inconclusive, AMA1 RON2 block 49%, VACV mCherry inh inactive, Vaccinia Venus -15% and Pf growth 48h -11%.
For Cc1[nH]ccc(=O)c1OCc1c(Cl)cccc1Cl the results were Pf growth 96h 2%, AMA1 RON2 block 6% and Pf growth 48h -2%.
Screening COc1ccc(-c2nnc3ccc(SCC(=O)N4CCOCC4)nn23)cc1 returned Pf growth 96h 34%, AMA1 RON2 block 16%, VACV mCherry inh -11%, Vaccinia Venus -11% and Pf growth 48h 24%.
Screening Cc1cc(C(=O)N2CCCC(N3CCN(c4cccc(C(F)(F)F)c4)CC3)C2)no1 (stereo unspecified) returned Pf growth 96h 1%, AMA1 RON2 block -1%, VACV mCherry inh -12%, Vaccinia Venus -23% and Pf growth 48h inconclusive.
Screening Cc1c(C(=O)NCc2ccccc2Cl)sc2nc[nH]c(=O)c12 returned VACV mCherry inh -25% and Vaccinia Venus -19%.
O=C(OCC(=O)c1c[nH]c2ccccc12)c1cncc(Br)c1 was read as AMA1 RON2 block 3%.
`N#Cc1ccc(C23CC4(C2)[C@H](CN(Cc2ccc(-c5ccccc5)cc2)[C@@H]4c2ccccc2)C3c2ccccc2)cc1` (stereo partly specified) gave Pf growth 96h inconclusive, AMA1 RON2 block -4%, VACV mCherry inh -22%, Vaccinia Venus 0% and Pf growth 48h 2%.
For COc1ccc2[nH]c(C(=O)N/N=C/c3ccc(OC)c(O)c3)cc2c1 the results were Pf growth 96h inconclusive, AMA1 RON2 block 5%, VACV mCherry inh 11µM*, Vaccinia Venus -27% and Pf growth 48h inconclusive.
Screening CC1CCN(C(=O)C2CCN(S(=O)(=O)c3ccc(-n4cnnn4)cc3)CC2)CC1 returned Pf growth 96h 3.7µM*, AMA1 RON2 block 11%, VACV mCherry inh 48%, Vaccinia Venus -2% and Pf growth 48h -1%.
CO[C@H]1C[C@@H]2CC[C@@H](C)[C@@](O)(O2)C(=O)C(=O)N2CCCC[C@H]2C(=O)O[C@H]([C@H](C)C[C@@H]2CC[C@@H](OCCO)[C@H](OC)C2)CC(=O)[C@H](C)/C=C(\C)[C@@H](O)[C@@H](OC)C(=O)[C@H](C)C[C@H](C)/C=C/C=C/C=C/1C was read as Pf growth 96h 2.1µM* and Pf growth 48h 1.5µM*.
`Cc1ccc(Cn2ccnc2SCC(=O)Nc2nnc(C)s2)cc1` gave VACV mCherry inh 1% and Vaccinia Venus -12%.
For CC(NC(=O)c1ccco1)C(c1cccs1)N1CCN(c2ccc(F)cc2)CC1 (stereo unspecified) the results were AMA1 RON2 block -7%, VACV mCherry inh -8%, Vaccinia Venus -17% and Pf growth 48h 7.4µM*.
Nc1c2c(nc3ccc(Br)cc13)N(c1ccccc1)CC2 was read as Pf growth 96h inconclusive, AMA1 RON2 block -16%, VACV mCherry inh -1% and Vaccinia Venus -10%.
For O=C(NNC(=O)c1ccccc1Br)c1ccncc1 the results were Pf growth 96h 10µM*, AMA1 RON2 block 4% and Pf growth 48h 24%.
For O=C(OCC(=O)c1c[nH]c2ccccc12)c1cccc([N+](=O)[O-])c1 the results were Pf growth 96h 13µM*, AMA1 RON2 block -1% and Pf growth 48h 8.3µM*.
Screening COc1ccccc1NC(=O)CSc1n[nH]c(-c2ccccn2)n1 returned Pf growth 96h inconclusive, AMA1 RON2 block -16%, VACV mCherry inh inconclusive, Vaccinia Venus -29% and Pf growth 48h -8%.
